In article PMC5540273 (PLoS ONE, 2017):

Columns and labels:
Conditions in all cases: concentration: 1 μM, replicates: in singlicate; n = 1
PRKCQ = test system: PRKCQ
PRKD1 = test system: PRKD1
PRKD2 = test system: PRKD2
PRKD3 = test system: PRKD3
PRKG1 = test system: PRKG1
PRKG2 = test system: PRKG2
PRKR = test system: T1, PRKR
T1 construct: gene EIF2AK2

PRKX = test system: PRKX
PRP4 = test system: PRP4
PYK2 = test system: T2, PYK2
T2 construct: gene PTK2B

QSK = test system: QSK
RAF1 = test system: RAF1
RET = test system: RET
RIOK1 = test system: RIOK1
RIOK2 = test system: RIOK2
RIOK3 = test system: RIOK3
RIPK1 = test system: RIPK1
RIPK2 = test system: RIPK2
RIPK4 = test system: RIPK4
RIPK5 = test system: RIPK5
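Also: KINOMEscan kinase panel screen.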

SMILES | %Inh (PRKCQ) [%] | %Inh (PRKD1) [%] | %Inh (PRKD2) [%] | %Inh (PRKD3) [%] | %Inh (PRKG1) [%] | %Inh (PRKG2) [%] | %Inh (PRKR) [%] | %Inh (PRKX) [%] | %Inh (PRP4) [%] | %Inh (PYK2) [%] | %Inh (QSK) [%] | %Inh (RAF1) [%] | %Inh (RET) [%] | %Inh (RIOK1) [%] | %Inh (RIOK2) [%] | %Inh (RIOK3) [%] | %Inh (RIPK1) [%] | %Inh (RIPK2) [%] | %Inh (RIPK4) [%] | %Inh (RIPK5) [%]
Cc1cc(-c2ccc3c(c2)CC[C@@H](N[C@@H](C)c2ccccc2)C3)cnc1N.Cl [GW412617] | 36 | 18 | 21 | 0 | 9 | 0 | 0 | 12 | 0 | 12 | 0 | 19 | 0 | 44 | 85 | 32 | 50 | 15 | 13 | 7
Nc1ncnc2[nH]c(-c3ccccc3)nc12 [AH5015] | 0 | 0 | 0 | 9 | 6 | 0 | 0 | 0 | 30 | 0 | 0 | 42 | 0 | 0 | 4 | 0 | 16 | 6 | 17 | 8
CN1C(=O)C(Nc2ccc(Cl)c(C(=O)O)c2)=C(c2ccc(Cl)cc2)C1=O [SB-404290] | 77 | 0 | 6 | 0 | 13 | 0 | 0 | 0 | 0 | 5 | 40 | 0 | 0 | 0 | 0 | 18 | 0 | 0 | 18 | 17
Cc1ccc(-c2cc(-c3c[nH]nc3-c3ccccn3)ccn2)cc1 [GW684088] | 1 | 68 | 62 | 69 | 0 | 16 | 24 | 21 | 27 | 16 | 0 | 21 | 6 | 18 | 0 | 3 | 28 | 27 | 0 | 3
COc1ccc2nc(-c3cccc(C)n3)nc(Nc3ccncc3)c2c1 [GSK204919] | 44 | 92.4 | 98.8 | 100 | 8 | 0 | 0 | 7 | 8 | 9 | 0 | 6 | 18 | 24 | 0 | 16 | 0 | 33 | 5 | 0
Cc1cccc(-c2nc(Nc3ccc4[nH]ncc4c3)c3ccccc3n2)n1 [GW857175] | 27 | 99.8 | 99.9 | 98.1 | 0 | 2 | 0 | 0 | 13 | 0 | 4 | 8 | 13 | 39 | 8 | 29 | 0 | 0 | 44 | 35
COc1cc2ncnc(Nc3ccc4nc(-c5ccccc5)[nH]c4c3)c2cc1OC.Cl [GW282450] | 11 | 0 | 5 | 7 | 0 | 13 | 13 | 5 | 10 | 7 | 0 | 10 | 33 | 51 | 11 | 25 | 18 | 27 | 1 | 0
Clc1cc(Cl)cc(Nc2ccnc(Nc3cc(Cl)cc(Cl)c3)n2)c1 [GSK175726] | 0 | 0 | 12 | 0 | 0 | 12 | 14 | 10 | 6 | 19 | 0 | 17 | 10 | 34 | 91.7 | 35 | 0 | 41 | 10 | 6
Cc1c(Cn2ccn3c(=O)cc(N4CCOCC4)nc23)cccc1C(F)(F)F [GSK2289044] | 3 | 6 | 19 | 0 | 0 | 9 | 4 | 25 | 0 | 0 | 3 | 5 | 8 | 3 | 34 | 5 | 9 | 10 | 0 | 0
CC(C)(C)c1ccc(C(=O)Nc2cn3cc(Cl)ccc3n2)cc1 | 18 | 0 | 0 | 0 | 0 | 0 | 0 | 0 | 0 | 96.6 | 3 | 0 | 0 | 25 | 0 | 0 | 0 | 5 | 0 | 0
